# BCLXL inh: inhibitors of human Bcl-xL, primary screen, biochemical, fluorescence polarization, HTS | Bcl-2-like protein 1 (Homo sapiens), Q07817 | GST-Bcl-xL / FITC-Bim BH3 peptide fluorescence polarization | inhibition, % at 10.9 µM | actives 0.7% (n = 320,000) | AID 2129, 2009;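 active means inhibition above the mean of all tested compounds plus 3 SD, cutoff set per campaign, cut at about 30% in these data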;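 further: 0% = DMSO wells and 100% = unlabeled Bim-BH3 peptide competitor; inhibitors lower millipolarization by displacing the labeled peptide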
# GLD-1 RNA inh: GLD-1/TGE RNA complex disruptors, primary screen, biochemical, fluorescence polarization; Female germline-specific tumor suppressor gld-1 (Caenorhabditis elegans), Q17339; purified GLD-1 + fluorescein TGE RNA; inhibition, % at 5.96 µM; actives 0.44% (n = 320,000); AID 2280, 2010;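 active means percent inhibition above a per-plate cutoff, the plate mean of test compounds plus 3 SD, cut at about 30% in these data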;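 further: 0% = DMSO wells with GLD-1 and probe and 100% = wells lacking GLD-1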
# Target sequence (Q17339 whole entry, looked up): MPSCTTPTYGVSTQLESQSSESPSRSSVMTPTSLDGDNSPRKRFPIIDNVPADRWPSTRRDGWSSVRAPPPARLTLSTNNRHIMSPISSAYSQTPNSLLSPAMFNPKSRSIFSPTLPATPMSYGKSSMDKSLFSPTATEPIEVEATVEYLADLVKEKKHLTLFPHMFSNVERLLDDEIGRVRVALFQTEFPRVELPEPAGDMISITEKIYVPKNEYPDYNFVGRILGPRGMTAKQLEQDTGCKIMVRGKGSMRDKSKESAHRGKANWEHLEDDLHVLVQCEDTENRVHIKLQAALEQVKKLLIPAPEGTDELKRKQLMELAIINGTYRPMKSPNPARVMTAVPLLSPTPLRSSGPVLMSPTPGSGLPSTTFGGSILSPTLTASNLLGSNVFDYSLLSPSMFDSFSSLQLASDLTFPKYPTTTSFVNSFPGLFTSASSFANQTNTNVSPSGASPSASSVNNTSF
# IDE inh: human IDE inhibitors in live cells, primary screen, fluorescence polarization, HEK cells, FAbetaB substrate; Insulin-degrading enzyme (Homo sapiens), P14735; FAbetaB cleavage; inhibition, % at 5.59 µM; actives 0.41% (n = 320,000); AID 434962, 2010;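 active means percent inhibition above the average of all tested compounds plus 3 SD, set per screening campaign, cut at about 16% in these data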;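 further: IDE supplied by intact live HEK cells; FP after avidin binding of uncleaved biotin substrate so inhibition keeps polarization high; 0% = DMSO wells and 100% = 60 µM reference IDE inhibitor Ii1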
# MCL1 BIM primary: inhibitors of MCL1 binding to BIM-BH3, primary screen, biochemical, fluorescence polarization; Induced myeloid leukemia cell differentiation protein Mcl-1 (Homo sapiens), Q07820; GST-MCL1 / FITC-Bim-BH3 fluorescence polarization; inhibition, % at 10.9 µM; actives 0.68% (n = 320,000); AID 2057, 2009;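 active means inhibition above the mean inhibition of all tested compounds plus 3 SD, set per campaign, cut at about 40% in these data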;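 further: 0% = DMSO wells and 100% = unlabeled Bim-BH3 peptide control; higher means more loss of mP so more displacement of Bim peptide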
# IDE act: human IDE activators in live cells, primary screen, fluorescence polarization, HEK cells, FAbeta-B substrate. FAbeta-B cleavage; 0% vehicle, 100% cell-free pure enzyme wells. activation, % at 5.96 µM. actives 0.073% (n = 340,000);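 active means activation above the mean of all tested compounds plus 3 SD, set per screening campaign, cut at about 17% in these data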
# MEX-5 binding: MEX-5 zinc finger RNA-binding disruptors – biochemical, C. elegans, fluorescence polarization, MLPCN library, primary screen; Zinc finger protein mex-5 (Caenorhabditis elegans), Q9XUB2; MEX-5/FITC-TCR2 RNA binding; active compounds read low; activity score (negative = inhibition of binding), % at 10 µM; actives 0.38% (n = 300,000); AID 1832, 2009;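 active means inhibition past about -25% in most replicates, and total fluorescence under double the plate's negative control median, limit read from the data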;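 further: 0% = DMSO and -100% = 5 µM competing unlabeled TCR2 RNA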
# * hit, by the source's call; ? = inconclusive; · = no result given. This is a sample that favours compounds with a hit; in the whole collection about 1.5% have one here.
SMILES,BCLXL inh,GLD-1 RNA inh,IDE inh,MCL1 BIM primary,IDE act,MEX-5 binding
CC(=O)Nc1ccc(/C=C/C(=O)c2ccc3c(c2)OCCO3)cc1,1,1,-6,-6,0,-53*
COc1ccc(N2CCN(Cc3oc(CO)cc(=O)c3O)CC2)cc1,53*,22,-1,42*,2,-2
Cc1c2cnn(CC(=O)Nc3c(F)c(F)cc(F)c3F)c(=O)c2c(C)n1Cc1ccccc1F,35*,3,4,41*,-4,0
COC(=O)[C@H](CCSC)NC(=O)NC1CCN(Cc2ccccc2)CC1,16,10,-1,19,1,-36*
CCC(C)NC(=O)CN1C(=O)c2cccc3cccc1c23 (stereo not given),·,·,·,·,-1,3
O=C(c1cnn(Cc2ccccc2)c1)N1CCN(S(=O)(=O)/C=C/c2ccccc2)CC1,2,5,-4,3,-2,·
O=C(O)C1Oc2ccccc2C1c1ccccc1 (stereo not given),·,·,·,·,3,·
O=C(NCc1ccccn1)C(=O)NCC(c1ccco1)N1CCN(c2ccc(F)cc2)CC1 (stereo not given),32*,4,3,20,5,2
CCCCN(C(=O)CCCSc1nc2ccccc2[nH]1)c1c(N)n(Cc2ccccc2)c(=O)[nH]c1=O,-7,4,0,-8,5,-3
COc1ccc(S(=O)(=O)N2CCCC2CNC(=O)C(=O)NCc2ccco2)cc1 (stereo not given),7,1,-2,7,-2,0
Cc1cccc(NC(=O)CSc2nnc(CSc3nc(C)cc(C)n3)o2)c1,31*,2,-2,9,-1,-3
Cc1ccc(NC(=O)CSc2nnc(-c3ccco3)c(-c3ccco3)n2)cc1,23,1,1,33,2,-5
CCOCCCNC(=O)c1cn(CC)c2ccc(S(=O)(=O)N3CCC(C)CC3)cc2c1=O,37*,1,0,15,6,0
CCOC(=O)/C(C#N)=C/C=C1/C=CC=CN1C,1,-36,0,2,3,3
Cc1ccc2c(c1)c1c(n2CC(O)CNC2CCCC2)CCCC1 (stereo not given),5,-2,5,-5,18*,-3
C=CCn1c(SCC(=O)c2ccc(O)c(O)c2)nnc1-c1cccc(C)c1,8,-2,0,24,-3,·
c1ccc(-c2cn3nc(-c4ccccc4)c(-c4ccccc4)nc3n2)cc1,15,4,-4,13,3,-27*
Cc1ccc(C(=O)NCC(=O)OCC(=O)Nc2cc(S(=O)(=O)N3CCOCC3)ccc2C)cc1,-2,-3,-3,-5,-5,2
O=C1SC(c2ccccc2)=N/C1=C/c1ccco1,5,3,-2,10,0,0
CC1O[C@@H](OC2C(O)C(O)C(CO)O[C@H]2OC2C[C@]3(C)C(CC(O)C4[C@@H]([C@]5(C)CC[C@@H](C(C)(C)O)O5)CC[C@]43C)[C@@]3(C)CCC(O)C(C)(C)C23)C(O)C(O)C1O (stereo not given in full),·,2,5,·,21*,·
O=C(Cn1cncc1-c1ccc([N+](=O)[O-])cc1)Nc1ccccc1F,1,33*,4,0,8,-2
O=C(CN1C(=O)/C(=C2/SC(=S)N(CCS(=O)(=O)O)C2=O)c2ccccc21)Nc1cccc(C(F)(F)F)c1,·,2,9,·,2,·
O=C(N/N=C/C(Br)=C\c1ccccc1)c1cccs1,5,2,10,2,·,1
CN(C)c1ccc(/C=N/N(CCC(=O)NC(C)(C)C)C2=NS(=O)(=O)c3ccccc32)cc1,7,2,2,-2,-1,-53*
C=CCn1ccc(=NC=C(C#N)C#N)c2ccccc21,-4,-10,2,-11,0,-75*
SMILES,BCLXL inh,GLD-1 RNA inh,IDE inh,MCL1 BIM primary,IDE act,MEX-5 binding
CC(=O)Nc1ccc(NC(=O)COC(=O)c2n[nH]c3ccccc23)cc1,-12,6,2,-8,19*,-4
COc1ccc(C(=O)NC2CC2)cc1OC1CCN(C(C)CSC)CC1 (stereo not given),31*,15,7,27,4,-12
C(=N\Nc1nc2ccccc2[nH]1)/c1ccccn1,·,·,·,·,-2,-42*
C#CCOCCOCCOCCNc1nc(N2CCN(C(=O)CCCCCCCCCCNC(=O)[C@@H](CCSC)n3cc(CCO)nn3)CC2)nc(N2CCN(C(=O)CCCCCCCCCCNC(=O)[C@H](CO)n3cc(CCCCCN)nn3)CC2)n1,3,-5,5,5,29*,·
CCC(C(=O)Nc1cccc(S(=O)(=O)N(C)c2ccccc2)c1)c1ccccc1 (stereo not given),-1,3,2,-11,-4,·
CCOc1ccc(/C(C)=N\NC(=O)Cc2ccccc2)cc1,4,4,1,7,5,-2
C[C@@H]1O[C@@H](Oc2c(-c3ccc(O)c(O)c3)oc3cc(O)cc(O)c3c2=O)[C@H](O)[C@H](O)[C@H]1O,·,4,2,·,6,·
Cc1ccccc1OC1C(=O)N(CC2CCCO2)C1c1ccc2c(c1)OCO2 (stereo not given),100*,4,-1,5,3,-3
COc1ccc2c3c(cccc13)C(=O)CC2,·,·,·,·,43*,?
Nc1nnc2c(n1)CCCC2,16,4,-2,10,4,-32*
